This is part of a sample that, as a whole, favours compounds with a hit. Of some 79,000 tested, about 15% had one in any assay. Rule as the data show it: active = growth inhibition above about 70%; inactive = the rest.
What was measured:
[1] = NCI Yeast Anticancer Drug Screen. Data for the mec2-1 strain (AID 157); details: S. cerevisiae mec2-1 strain, hits give high values
Summary of the method: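 Readout is yeast growth inhibition, normalised to vehicle-treated controls, in the mec2-1 strain exposed to compound.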

[2] = NCI Yeast Anticancer Drug Screen. Data for the rad14 strain (AID 159);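 also: 0% = growth of vehicle-treated control cultures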; details: S. cerevisiae rad14 strain growth inhibition, hits give high values
Summary of the method: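 Readout: yeast growth inhibition, referenced to vehicle-only cultures. Strain bears a defined alteration in DNA damage repair.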

[3] = NCI Yeast Anticancer Drug Screen. Data for the sgs1 mgt1 strain (AID 161);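 also: 0% = growth of cultures given vehicle only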; details: S. cerevisiae sgs1 mgt1 strain, hits give high values
Summary of the method: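 Compounds are added to genetically altered yeast, and growth is compared with cultures given vehicle alone to give percent inhibition.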

[4] = NCI Yeast Anticancer Drug Screen. Data for the CLN2oe strain (AID 163);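 also: 0% = growth of vehicle-only control cultures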; details: S. cerevisiae CLN2oe strain, hits give high values
Summary of the method: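 Values reflect how much compound exposure reduced yeast growth, referenced to vehicle-exposed cells. Assay organism is a strain with a defined genetic change affecting cell-cycle control.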

[5] = NCI Yeast Anticancer Drug Screen. Data for the cln2 rad14 strain (AID 165);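 also: 0% = growth equal to vehicle treated cultures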; details: S. cerevisiae cln2 rad14 strain, hits give high values
Summary of the method: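 Relative to vehicle controls, growth inhibition of compound-treated cln2 rad14 yeast was recorded.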

[6] = NCI Yeast Anticancer Drug Screen. Data for the bub3 strain (AID 167); details: S. cerevisiae bub3 mutant strain, hits give high values
Summary of the method: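 Part of a panel of yeast mutants defective in DNA damage repair or cell cycle regulation. Each strain is grown with compound, and inhibition is calculated relative to solvent-treated cultures.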

[7] = NCI Yeast Anticancer Drug Screen. Data for the wt2 strain (AID 169);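 also: 0% = growth of vehicle-treated yeast cultures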; details: S. cerevisiae wt2 strain growth inhibition, hits give high values
Summary of the method: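 Values express reduction in yeast growth under compound treatment, referenced to vehicle-treated cells.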

[8] = NCI Yeast Anticancer Drug Screen. Data for the mlh1 strain (AID 171);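 also: 0% = growth of vehicle-treated control cultures of the same strain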; details: S. cerevisiae mlh1 strain growth inhibition, hits give high values
Summary of the method: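 Steps: expose the defined-mutant yeast strain to compound; expose a parallel culture to vehicle; measure growth; express compound effect as inhibition relative to the vehicle culture.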

[9] = NCI Yeast Anticancer Drug Screen. Data for the sgs1 strain (AID 173);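 also: 0% = growth of vehicle-only control cultures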; details: S. cerevisiae sgs1 mutant, hits give high values
Summary of the method: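 Treat defined-mutant yeast with compound; measure growth; calculate inhibition relative to vehicle-treated cells.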

[10] = NCI Yeast Anticancer Drug Screen. Data for the mlh1 rad18 strain (AID 175); details: S. cerevisiae mlh1 rad18 strain growth inhibition, hits give high values
Summary of the method: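 Test agents were incubated with a yeast strain of defined genotype (DNA damage repair defect). Inhibition of growth was derived by comparison with vehicle-exposed cultures.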

[11] = NCI Yeast Anticancer Drug Screen. Data for the rad18 strain (AID 177); details: S. cerevisiae rad18 mutant growth inhibition, hits give high values
Summary of the method: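 A genetically defined yeast mutant impaired in DNA damage repair was treated with test compounds, then its growth was measured against cultures receiving vehicle alone.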

[12] = at 5.0 µM (retest, dose inferred, filed as 0.5)
[13] = at 50.0 µM (retest, dose inferred, filed as 5.0)

Measured: growth inhibition

COc1ccc2c3c1OC(C)C31CC(=O)CCC1CC2 (stereo not drawn)
inactive: [1]; [12] -15% | [1]; at 11.0 µM -3% | [1]; at 33.0 µM -3% | [1]; [13] 2% | [1]; at 50.0 µM 14.7% | [1]; at 100.0 µM -2% | [2]; at 1.2 µM -2% | [2]; at 3.7 µM 1% | [2]; at 11.0 µM 2% | [2]; at 33.0 µM 1% | [2]; at 100.0 µM 7% | [3]; [12] 14% | [3]; [13] 25% | [3]; at 50.0 µM 8.45% | [4]; at 1.2 µM -2% | [4]; at 3.7 µM -8% | [4]; at 11.0 µM 1% | [4]; at 33.0 µM -1% | [4]; at 100.0 µM 8% | [5]; [12] 14% | [5]; [13] 9% | [5]; at 50.0 µM 5.05% | [6]; at 1.2 µM -5% | [6]; at 3.7 µM -3% | [6]; [12] 8% | [6]; at 11.0 µM -5% | [6]; at 33.0 µM 0% | [6]; [13] 34% | [6]; at 50.0 µM 10.9% | [6]; at 100.0 µM 8% | [7]; at 1.2 µM -8% | [7]; at 3.7 µM -9% | [7]; at 11.0 µM -7% | [7]; at 33.0 µM -7% | [7]; at 100.0 µM -11% | [8]; at 1.2 µM -6% | [8]; at 3.7 µM -2% | [8]; at 11.0 µM -3% | [8]; at 33.0 µM -4% | [8]; at 100.0 µM 1% | [9]; at 1.2 µM -1% | [9]; at 3.7 µM -6% | [9]; at 11.0 µM -8% | [9]; at 33.0 µM 9% | [9]; at 100.0 µM 9% | [10]; [12] 12% | [10]; [13] 51% | [10]; at 50.0 µM -0.75% | [11]; at 1.2 µM -7% | [11]; at 3.7 µM -1% | [11]; at 11.0 µM 3% | [11]; at 33.0 µM 0% | [11]; at 100.0 µM 25%

From PubChem BioAssay (NCI)
